This note sets out measurements from the supplement of paper PMC10849652.

Of roughly 8,800 targets only a part is listed; those with a hit were picked by preference. About 0.5% of all pairs of compound and target were hits.

Chain of UniProt Q9NZ72 (Q9NZ72 whole entry, looked up): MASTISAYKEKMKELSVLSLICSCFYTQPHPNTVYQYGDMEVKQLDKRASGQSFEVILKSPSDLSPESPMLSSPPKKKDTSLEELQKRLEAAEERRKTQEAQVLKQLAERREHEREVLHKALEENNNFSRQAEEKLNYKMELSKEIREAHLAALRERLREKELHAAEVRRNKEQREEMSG
Chain of UniProt Q13487 (Q13487 whole entry, looked up): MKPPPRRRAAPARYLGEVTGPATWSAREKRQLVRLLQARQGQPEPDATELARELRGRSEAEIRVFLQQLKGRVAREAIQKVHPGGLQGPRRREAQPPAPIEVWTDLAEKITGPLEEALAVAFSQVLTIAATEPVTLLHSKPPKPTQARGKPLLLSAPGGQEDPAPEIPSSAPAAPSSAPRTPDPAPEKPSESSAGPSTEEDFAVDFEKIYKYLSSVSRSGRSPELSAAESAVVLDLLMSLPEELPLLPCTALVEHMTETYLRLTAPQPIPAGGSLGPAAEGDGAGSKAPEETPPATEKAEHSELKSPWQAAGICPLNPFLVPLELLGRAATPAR
Chain of UniProt Q9Y2H1 (Q9Y2H1 whole entry, looked up): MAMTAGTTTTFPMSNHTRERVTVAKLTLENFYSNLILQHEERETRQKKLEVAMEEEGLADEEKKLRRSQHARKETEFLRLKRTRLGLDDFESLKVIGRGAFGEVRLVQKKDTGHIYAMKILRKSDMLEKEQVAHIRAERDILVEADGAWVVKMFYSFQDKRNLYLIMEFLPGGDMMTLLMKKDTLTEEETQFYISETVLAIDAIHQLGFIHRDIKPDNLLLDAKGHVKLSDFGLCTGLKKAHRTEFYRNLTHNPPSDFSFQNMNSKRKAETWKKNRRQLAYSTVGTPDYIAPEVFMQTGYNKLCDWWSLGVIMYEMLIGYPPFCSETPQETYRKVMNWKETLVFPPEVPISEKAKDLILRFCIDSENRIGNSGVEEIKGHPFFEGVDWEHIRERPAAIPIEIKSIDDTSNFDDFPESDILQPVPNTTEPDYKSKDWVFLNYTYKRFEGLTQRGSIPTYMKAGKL
Chain of UniProt Q8NDV3 (Q8NDV3 whole entry, looked up): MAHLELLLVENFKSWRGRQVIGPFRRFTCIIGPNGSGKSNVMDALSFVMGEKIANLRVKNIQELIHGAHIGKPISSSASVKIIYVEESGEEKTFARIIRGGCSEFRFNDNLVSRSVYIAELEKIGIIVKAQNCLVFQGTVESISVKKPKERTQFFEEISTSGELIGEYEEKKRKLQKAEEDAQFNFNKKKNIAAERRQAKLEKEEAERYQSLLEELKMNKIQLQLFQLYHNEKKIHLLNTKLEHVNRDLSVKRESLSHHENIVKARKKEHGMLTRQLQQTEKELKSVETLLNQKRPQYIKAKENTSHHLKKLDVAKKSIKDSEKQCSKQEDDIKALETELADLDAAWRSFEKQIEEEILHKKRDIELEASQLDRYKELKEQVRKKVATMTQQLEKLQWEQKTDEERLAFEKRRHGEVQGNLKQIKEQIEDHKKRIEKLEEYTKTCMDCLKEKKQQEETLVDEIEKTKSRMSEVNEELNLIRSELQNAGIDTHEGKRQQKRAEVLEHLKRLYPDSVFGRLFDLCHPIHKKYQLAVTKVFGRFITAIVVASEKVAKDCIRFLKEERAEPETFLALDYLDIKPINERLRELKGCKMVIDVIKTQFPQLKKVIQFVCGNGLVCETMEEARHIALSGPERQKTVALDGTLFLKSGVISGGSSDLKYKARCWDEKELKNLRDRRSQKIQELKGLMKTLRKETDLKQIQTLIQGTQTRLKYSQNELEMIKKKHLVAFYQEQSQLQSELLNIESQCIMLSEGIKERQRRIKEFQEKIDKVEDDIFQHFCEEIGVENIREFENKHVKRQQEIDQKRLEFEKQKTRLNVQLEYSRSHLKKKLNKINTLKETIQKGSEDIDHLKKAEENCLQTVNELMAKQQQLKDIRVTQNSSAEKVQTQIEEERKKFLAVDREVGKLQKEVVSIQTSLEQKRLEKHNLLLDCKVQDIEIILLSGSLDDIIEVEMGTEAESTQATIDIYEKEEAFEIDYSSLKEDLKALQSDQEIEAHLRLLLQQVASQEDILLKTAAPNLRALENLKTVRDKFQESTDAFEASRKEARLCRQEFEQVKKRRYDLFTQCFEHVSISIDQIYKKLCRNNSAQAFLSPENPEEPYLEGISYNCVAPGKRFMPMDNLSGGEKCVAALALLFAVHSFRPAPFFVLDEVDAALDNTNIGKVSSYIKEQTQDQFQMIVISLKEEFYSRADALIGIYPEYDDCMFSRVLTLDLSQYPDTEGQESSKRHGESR
Chain of UniProt Q9UHW9 (Q9UHW9 whole entry, looked up): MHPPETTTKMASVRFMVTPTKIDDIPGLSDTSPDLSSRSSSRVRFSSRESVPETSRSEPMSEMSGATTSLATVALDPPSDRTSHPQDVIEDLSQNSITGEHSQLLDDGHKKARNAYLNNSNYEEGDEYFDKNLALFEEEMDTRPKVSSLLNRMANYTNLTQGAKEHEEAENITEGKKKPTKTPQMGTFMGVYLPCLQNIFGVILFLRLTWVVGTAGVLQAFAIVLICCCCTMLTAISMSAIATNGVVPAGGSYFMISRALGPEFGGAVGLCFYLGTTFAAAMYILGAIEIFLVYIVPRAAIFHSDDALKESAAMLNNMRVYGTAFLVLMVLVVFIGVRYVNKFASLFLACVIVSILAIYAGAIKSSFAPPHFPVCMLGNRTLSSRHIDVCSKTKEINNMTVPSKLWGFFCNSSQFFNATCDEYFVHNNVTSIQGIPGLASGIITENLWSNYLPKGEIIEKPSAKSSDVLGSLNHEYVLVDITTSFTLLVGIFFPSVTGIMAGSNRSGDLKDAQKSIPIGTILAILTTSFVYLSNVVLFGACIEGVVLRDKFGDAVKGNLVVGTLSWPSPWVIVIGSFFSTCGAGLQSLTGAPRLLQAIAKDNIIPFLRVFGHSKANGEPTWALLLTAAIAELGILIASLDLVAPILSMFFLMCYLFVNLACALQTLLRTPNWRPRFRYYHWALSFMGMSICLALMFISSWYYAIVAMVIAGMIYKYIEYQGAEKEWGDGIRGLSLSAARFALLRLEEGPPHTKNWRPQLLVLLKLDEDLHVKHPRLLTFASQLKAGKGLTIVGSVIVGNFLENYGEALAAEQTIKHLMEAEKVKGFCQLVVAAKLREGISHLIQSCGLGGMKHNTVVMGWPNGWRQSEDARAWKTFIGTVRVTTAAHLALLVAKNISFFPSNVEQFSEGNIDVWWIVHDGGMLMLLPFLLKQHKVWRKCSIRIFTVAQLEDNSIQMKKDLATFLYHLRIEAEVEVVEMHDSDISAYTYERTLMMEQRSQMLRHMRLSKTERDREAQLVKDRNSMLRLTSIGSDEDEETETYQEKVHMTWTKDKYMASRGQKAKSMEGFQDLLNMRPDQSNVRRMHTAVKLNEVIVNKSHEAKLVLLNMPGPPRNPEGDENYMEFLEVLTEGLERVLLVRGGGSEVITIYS
Chain of UniProt O60906 (O60906 whole entry, looked up): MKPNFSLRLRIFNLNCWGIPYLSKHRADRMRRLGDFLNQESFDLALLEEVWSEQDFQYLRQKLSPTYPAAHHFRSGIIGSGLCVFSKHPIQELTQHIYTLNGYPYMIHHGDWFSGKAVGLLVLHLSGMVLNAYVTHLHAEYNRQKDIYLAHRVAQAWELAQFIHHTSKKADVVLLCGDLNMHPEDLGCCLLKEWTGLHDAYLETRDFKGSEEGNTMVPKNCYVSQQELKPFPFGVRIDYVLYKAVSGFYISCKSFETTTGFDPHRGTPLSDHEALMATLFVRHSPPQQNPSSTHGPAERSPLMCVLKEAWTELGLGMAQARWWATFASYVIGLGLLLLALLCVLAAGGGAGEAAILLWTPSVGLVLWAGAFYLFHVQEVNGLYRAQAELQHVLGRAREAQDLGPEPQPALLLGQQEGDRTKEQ
Chain of UniProt Q15464 (Q15464 whole entry, looked up): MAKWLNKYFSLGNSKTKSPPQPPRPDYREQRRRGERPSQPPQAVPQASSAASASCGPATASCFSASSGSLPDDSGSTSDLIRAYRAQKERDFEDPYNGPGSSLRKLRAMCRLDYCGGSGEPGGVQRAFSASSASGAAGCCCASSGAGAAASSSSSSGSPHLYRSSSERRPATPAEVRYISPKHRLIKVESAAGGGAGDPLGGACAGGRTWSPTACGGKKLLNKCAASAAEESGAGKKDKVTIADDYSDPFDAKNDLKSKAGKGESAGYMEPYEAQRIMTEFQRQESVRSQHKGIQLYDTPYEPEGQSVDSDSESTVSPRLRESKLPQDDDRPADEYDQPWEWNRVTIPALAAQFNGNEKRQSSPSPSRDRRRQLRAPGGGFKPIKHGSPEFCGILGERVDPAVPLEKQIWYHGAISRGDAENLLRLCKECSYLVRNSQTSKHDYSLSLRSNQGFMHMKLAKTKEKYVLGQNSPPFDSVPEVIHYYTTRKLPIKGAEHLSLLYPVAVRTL
Chain of UniProt O94768 (O94768 whole entry, looked up): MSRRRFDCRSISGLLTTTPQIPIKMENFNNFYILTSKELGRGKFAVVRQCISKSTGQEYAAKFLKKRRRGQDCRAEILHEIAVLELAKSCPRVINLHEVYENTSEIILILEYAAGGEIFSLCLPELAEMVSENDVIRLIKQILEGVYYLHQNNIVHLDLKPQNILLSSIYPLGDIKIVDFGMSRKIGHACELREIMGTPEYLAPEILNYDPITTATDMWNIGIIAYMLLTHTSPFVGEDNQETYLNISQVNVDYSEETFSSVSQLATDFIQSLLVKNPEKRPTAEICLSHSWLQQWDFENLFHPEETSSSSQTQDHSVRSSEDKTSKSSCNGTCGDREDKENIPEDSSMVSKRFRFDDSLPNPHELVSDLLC
Chain of UniProt B2RUZ4 (B2RUZ4 whole entry, looked up): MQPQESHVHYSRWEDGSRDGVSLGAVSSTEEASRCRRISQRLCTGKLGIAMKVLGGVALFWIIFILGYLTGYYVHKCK
Chain of UniProt Q15506 (Q15506 whole entry, looked up): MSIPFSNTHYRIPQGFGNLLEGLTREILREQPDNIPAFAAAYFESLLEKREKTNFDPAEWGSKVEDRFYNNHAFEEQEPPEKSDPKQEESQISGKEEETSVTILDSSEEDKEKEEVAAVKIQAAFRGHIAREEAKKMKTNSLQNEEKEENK

Compound in the first experiment: CN1CCc2c(c3ccccc3n2Cc2ccc(C(=O)NO)cc2)C1 [Tubastatin A]
The experiment in a line: log2 fold change, soluble protein after heating vs DMSO (PISA); higher = thermal stabilisation; K562 lysate, 10 uM; active = over 0.2 and 3.5 SD of the protein, either way, in both replicates (recomputed). The method in brief:
(§1)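 Pellets of K562 cells were dounce-homogenised in PBS pH 7.4 with 1 mM MgCl2, and the crude extract was held at 1 mg/mL protein for a 30 min treatment with 10 μM compound. Aliquots were heated for 3 min over 48°C-58°C and pooled before NP-40 was added to 0.5% at 4°C. The supernatant from 21,000xg for 90 min was quantified by TMTpro 16plex LC-MS/MS with channel sums equalised. Values are reported from duplicates as log-two fold change in thermal stability relative to solvent controls.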
In the case of SMARCA4 isoform 4 (UniProt P51532), the log2 fold change is 0.106 (inactive). Still for that read-out and setting: next, TAF1B (UniProt Q53T94): -0.083 (inactive); SNRPD2 (UniProt K7EJB5): -0.001 (inactive); STK3 isoform 2 (UniProt Q13188): -0.075 (inactive). Still for that read-out and setting: then SMPD2 (UniProt O60906), with 0.088 (inactive). Still for that read-out and setting: next, SLC41A1 (UniProt Q8IVJ1): 0.055 (inactive); SLC12A6 isoform 2 (UniProt Q9UHW9): -0.013 (inactive). SZT2 (UniProt Q5T011): the log2 fold change is 0.012 (inactive).

Regarding SPAG1 (UniProt Q07617), the log2 fold change is 0.071 (inactive). Same read-out and setting: then SURF2 (UniProt Q15527), with -0.276 (inactive); and SMIM1 (UniProt B2RUZ4), with 0.123 (inactive); and SMYD3 (UniProt Q9H7B4), with -0.122 (inactive). Turning to STK17B (UniProt O94768), the log2 fold change is -0.466 (inactive). Still for that read-out and setting: next, TAOK2 (UniProt Q9UL54): 0.046 (inactive). SHB (UniProt Q15464): the log2 fold change was -0.108 (inactive). On the same count and under the same terms, next, STMN3 (UniProt Q9NZ72): 0.009 (inactive).

Take SPA17 (UniProt Q15506): the log2 fold change is 0.021 (inactive).

SIX5 (UniProt Q8N196): the log2 fold change is 0.117 (inactive). The same measure, in the same setting: then SMC1B isoform 3 (UniProt Q8NDV3), with 0.038 (inactive). On the same count and under the same terms, next, SLC39A13 (UniProt Q96H72): -0.125 (inactive); SNAPC2 (UniProt Q13487): -0.117 (inactive).

TAF11 (UniProt Q15544): the log2 fold change was 0.014 (inactive). The same measure, in the same setting: next, SRC isoform 2 (UniProt P12931): 0.133 (inactive); STK38L (UniProt Q9Y2H1): -0.063 (inactive).

Compound in another experiment: CNC(=O)C1=CC=CC=C1NC2=NC(=NC=C2Cl)NC3=C(C=C(C=C3)N4CCOCC4)OC
The experiment is described as above. The procedure, abridged: as §1
For the target SMARCA4 isoform 4 (UniProt P51532), the log2 fold change is -0.008 (inactive). The same measure, in the same setting: next, SNRPD2 (UniProt K7EJB5): -0.057 (inactive); SMPD2 (UniProt O60906): -0.787 (inactive). For SLC41A1 (UniProt Q8IVJ1), the log2 fold change was 0.043 (inactive).

Turning to SLC22A18 (UniProt Q96BI1), the log2 fold change is 0.052 (inactive). Regarding SLC12A6 isoform 2 (UniProt Q9UHW9), the log2 fold change is -0.149 (inactive).

SZT2 (UniProt Q5T011): the log2 fold change was -0.002 (inactive). Same read-out and setting: then SMIM1 (UniProt B2RUZ4), with 0.097 (inactive); and SMYD3 (UniProt Q9H7B4), with -0.018 (inactive); and STK17B (UniProt O94768), with 0.082 (inactive).

For the target SHB (UniProt Q15464), the log2 fold change is 0.169 (inactive). The same measure, in the same setting: next, STMN3 (UniProt Q9NZ72): 0.014 (inactive). Same read-out and setting: then SIX5 (UniProt Q8N196), with 0.015 (inactive). For the target SMC1B isoform 3 (UniProt Q8NDV3), the log2 fold change is 0 (inactive). On the same count and under the same terms, next, SLC39A13 (UniProt Q96H72): -0.058 (inactive); SNAPC2 (UniProt Q13487): -0.005 (inactive).

For SRC isoform 2 (UniProt P12931), the log2 fold change is 0.118 (inactive). Take STAU1 isoform 3 (UniProt O95793): the log2 fold change is -0.044 (inactive). The same measure, in the same setting: next, STK38L (UniProt Q9Y2H1): 0.647 (active).
